Drawing on PubChem BioAssay (NCI), this text covers growth for twelve molecules.

About 83,000 compounds went through this panel and 20% of them were active in at least one assay; those are over-represented in the sample as a whole.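 48-hour exposure, single concentration, 96-well plates; percent growth endpoint where 0 means no net growth. Active: below 10.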 Values without a mark were called inactive.

This assay has as its system RPMI-8226 leukemia. Briefly: NCI-60 one-dose screen, 48 h (100 = growth as untreated, 0 = no growth, -100 = all killed). The conditions noted are these: 10 µM.
With `COc1cc(/C=C/C(=O)c2ccc(C(F)(F)F)cc2)ccc1Oc1nc(Nc2ccc(F)cc2)nc(N(C)C)n1`, the growth was 13.5%.

In the case of `Cc1ccc(/C=C/C(=O)c2ccc(NC(=O)CSc3nnc(-c4c[nH]c5ccccc45)n3-c3ccccc3)cc2)c(C)c1`, the growth is 22.8%.

Consider `COc1ccc(/C=C/C(=O)c2ccc(S(=O)(=O)NCCNc3nc(Nc4ccc(F)cc4)nc(N(C)C)n3)cc2)cc1`, for which the growth is 10.5%.

`N#Cc1c(-c2ccc(Cl)cc2)cc(-c2ccccc2)nc1OCc1ccccc1`: the growth is 60.3%.

As to `Nc1nnc(-c2c[nH]c3ncccc23)c(-c2c[nH]c3ccc(Br)cc23)n1`, the growth was 38.7%.

Consider `CC(=O)OC[C@@]1(C)C2CC[C@]3(C)C(CC=C4C5CC(C)(C)CC[C@]5(C(=O)Nc5ccccc5)CC[C@]43C)[C@@]2(C)C[C@@H](OC(C)=O)[C@@H]1OC(C)=O` (some centres not stated), for which the growth was 10.7%.

As for `O=C(CSc1nnc(-c2c[nH]c3ccccc23)n1-c1ccccc1)Nc1ccc(C(=O)/C=C/c2cccc([N+](=O)[O-])c2)cc1`, the growth is 13.9%.

As to `C/C(=C\c1ccc(O)cc1O)c1ccc2ccc(O)cc2[o+]1`, the growth was 65.7%.

Turning to `CCCCOc1ccc(Nc2nc3ccccc3nc2Nc2ccc(OCCCC)cc2)cc1`, the growth is 57.8%.

Take `Nc1nc(Nc2ccc(Cl)cc2)nn1Cc1cccc(Br)c1`: the growth is 29.1%.

As for `COc1ccc(/C=N/N=C(\C)c2ccc3c(c2)Nc2ccccc2S3)cc1O`, the growth is 28.3%.

On to `O=C(CSc1nnc(-c2c[nH]c3ccccc23)n1-c1ccccc1)c1ccc(Br)cc1`, for which the growth is 54.4%.
